The list is not random: actives were taken first. Their share in the collection is about 12%.
HCV inhibitor = qHTS Assay for Inhibitors of Hepatitis C Virus (HCV); Potency, µM (doses to about 41.8 µM), inactives show at the top dose activity change, negative = inhibition, hits mostly inhibitors; 340,000 compounds, 3.4% hits; Huh7.5.1 HCVcc-Cre infection, luciferase reporter, 44 h; further: on the % scale 0 is the no-effect control and ±100 the full control effect
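Cells seeded at 1,000/well and cultured 4 h, then compounds added followed by HCVcc-Cre virus (~0.5 moi). After 44 h further culture, luciferase substrate was added, plates held 15 min at room temperature, and luminescence read for 15 sec.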
SARS PLP yeast = qHTS of Yeast-based Assay for SARS-CoV PLP; Potency, µM (series often up to 32.9 µM), for the others: top-dose activity, positive = growth rescue, hits mostly activators; 330,000 compounds, 0.19% hits; AID 485353, 2010; S. cerevisiae expressing SARS-CoV PLpro, growth rescue; calls by dose curve; further: 0% is about no effect; nearly all actives have a fitted effect of over 55% in size
Pf growth 48h = Primary qHTS for delayed death inhibitors of the malarial parasite plastid, 48 hour incubation. Potency, µM (doses to about 28.7 µM), for inactives: at the highest dose activity change, negative = inhibition, hits mostly inhibitors. AID 504832, 2011. 310,000 compounds, 5.9% hits. P. falciparum luciferase growth in erythrocytes, 48 h; further: on the % scale 0 is the no-effect control and ±100 the full control effect
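Parasite viability was followed by luminescence of a genomically integrated firefly luciferase. Cultures held 0.1% parasitemia at 2% hematocrit (final), incubated under 5% CO2 at 37 C.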
AMA1-RON2 inh = qHTS for Inhibitors of AMA1-RON; Towards Development of Antimalarial Drug Lead: Primary Screen; Plasmodium falciparum AMA1 (3D7) - RON2 peptide interaction; AlphaScreen AMA1-biotinylated RON2 peptide binding; Potency, µM (highest dose often 58.2 µM), for the others: at the top dose activity change, negative = inhibition, actives largely listed as inhibitors; 360,000 compounds, 0.2% hits; AID 720542, 2013;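 further: 0% = vehicle wells and -100% = peptide control; nearly all actives have a fitted effect of over 45% in size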
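AMA1 (3D7) with his tag at 25 nM final met compounds first, then biotinylated RON2 peptide at 25 nM; detection used donor plus acceptor beads, 10 µg/mL apiece, read by AlphaScreen after 30 min at room temperature.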
NS1 inh = qHTS Assay for Inhibitors of Influenza NS1 Protein Function. Potency, µM (series often up to 46.1 µM), without a hit: at the highest dose activity, positive = more growth. 270,000 compounds, 0.4% hits. AID 2326, 2010; calls by dose curve; further: actives are rising curves; nearly all actives have a fitted effect of over 50% in size
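Growth recovery, yeast-based: influenza A NS1 expressed in S. cerevisiae causes slow growth, and suppressors are detected by OD600. The parent strain without NS1 is used as positive control.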
Pf growth 96h = Primary qHTS for delayed death inhibitors of the malarial parasite plastid, 96 hour incubation; P. falciparum luciferase reporter growth, 96 h; Potency, µM (series often up to 28.7 µM), for the others: at the top dose activity change, negative = inhibition, most hits filed as inhibitors; 320,000 compounds, 6.9% hits; further: on the % scale 0 is the no-effect control and ±100 the full control effect
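P. falciparum expressing integrated firefly luciferase, in erythrocytes at 2% hematocrit, 0.05% parasitemia, incubated with compounds 96 h at 37 C, 5% CO2. Growth inhibition read as loss of luminescence; two-generation exposure targets delayed-death apicoplast inhibitors.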
Active calls of the source: *; [ ] = remark or other dose. Unless noted, the call rests on the fitted dose curve; in most records, active means well fitted curve in the direction sought with a large enough effect; inconclusive means small, poorly fitted or top-dose-only effect, or another doubt; inactive means no such curve, though single readings can be large; an effect the other way counts as inactive or inconclusive. Potency means the concentration at half of the fitted maximal effect.

How did CCc1cc(SC#N)cc(C)c1N do in these assays?
HCV inhibitor: -6%; SARS PLP yeast: 0%; Pf growth 48h: 8.3µM*; AMA1-RON2 inh: -1%; Pf growth 96h: 3.3µM*

What do the screens show for `COc1ccc(NC(=O)COC(=O)Cc2cccs2)cc1Cl`?
AMA1-RON2 inh: -1%

How did Cc1c(C(=O)N2CCOCC2)sc2ncnc(N3CCc4ccccc4C3)c12 do in these assays?
HCV inhibitor: 8%; SARS PLP yeast: 3%; Pf growth 48h: -21%; AMA1-RON2 inh: 3%; NS1 inh: -14%; Pf growth 96h: 59%

What do the screens show for `CC(C)n1ncc2c(C(=O)O)cc(C3CC3)nc21`?
HCV inhibitor: 10%; SARS PLP yeast: 1%; Pf growth 48h: -2%; AMA1-RON2 inh: 6%; NS1 inh: 3%; Pf growth 96h: 19%

Results for CCC(C(=O)NC1CCCCC1)n1c(SCc2ccccc2F)nc2ccncc21 (centres undefined) ?
HCV inhibitor: -16%; SARS PLP yeast: 2%; Pf growth 48h: -10%; AMA1-RON2 inh: -4%; NS1 inh: 20%; Pf growth 96h: 8.3µM*

Results for O=C1CSC(c2cccc(F)c2)N1c1ccccc1 (centres undefined) ?
HCV inhibitor: 5%; SARS PLP yeast: 0%; Pf growth 48h: 15%; AMA1-RON2 inh: 0%; NS1 inh: 3%; Pf growth 96h: 1%

Results for Cc1oc(-c2ccc(Cl)cc2)nc1CN1CCCC(C(=O)NCc2ccco2)C1 (centres undefined) ?
HCV inhibitor: 13µM*; SARS PLP yeast: 4%; Pf growth 48h: 14%; AMA1-RON2 inh: 6%; NS1 inh: -2%; Pf growth 96h: inconclusive

How did O=C(Nc1ccccc1N1CCCC1)c1cc(S(=O)(=O)N2CCOCC2)ccc1Cl do in these assays?
HCV inhibitor: -12%; SARS PLP yeast: -3%; Pf growth 48h: -8%; AMA1-RON2 inh: 10%; Pf growth 96h: inconclusive

What do the screens show for `COc1ccc(C(C(=O)NC2CCCC2)N(Cc2cccnc2)C(=O)Cc2cccs2)c(OC)c1` (centres undefined)?
HCV inhibitor: 15%; SARS PLP yeast: -1%; Pf growth 48h: -15%; AMA1-RON2 inh: 15%; NS1 inh: -10%; Pf growth 96h: inconclusive

What do the screens show for `CCc1ccc(NC(=O)Cn2c3[n+](c4c(F)c(F)ccc42)CCCCC3)cc1`?
HCV inhibitor: inconclusive; SARS PLP yeast: 1%; Pf growth 48h: 3.7µM*; AMA1-RON2 inh: 4%; Pf growth 96h: inconclusive

Results for CCc1nnc(NC(=O)c2cccc(S(=O)(=O)N3CCN(c4ccccc4)CC3)c2)s1 ?
HCV inhibitor: -19%; SARS PLP yeast: 16%; AMA1-RON2 inh: 19%; NS1 inh: 0%; Pf growth 96h: 10µM*

What do the screens show for `O=C(NCc1ccco1)/C(=C/c1ccc(C(F)(F)F)cc1)c1nc2ccccc2[nH]1`?
HCV inhibitor: inconclusive; SARS PLP yeast: 5%; Pf growth 48h: -6%; AMA1-RON2 inh: 63%; NS1 inh: inconclusive; Pf growth 96h: inconclusive

How did O=C(OCCN1CCCCC1)c1cccc(F)c1 do in these assays?
HCV inhibitor: 16%; SARS PLP yeast: -1%; Pf growth 48h: 44%; AMA1-RON2 inh: 44%; NS1 inh: -2%; Pf growth 96h: 5.9µM*

What do the screens show for `CC(C)NC(=S)N/N=C/c1ccc(N2CCOCC2)cc1`?
HCV inhibitor: 0%; SARS PLP yeast: 6%; Pf growth 48h: 19%; AMA1-RON2 inh: 50%; NS1 inh: 4%; Pf growth 96h: 55%

Results for COc1ccc(N2CCN(C(=O)c3ccccc3N(C)S(=O)(=O)c3ccc(C)cc3)CC2)cc1 ?
SARS PLP yeast: -4%; Pf growth 48h: inconclusive; AMA1-RON2 inh: inconclusive; NS1 inh: -2%; Pf growth 96h: 10µM*

Results for CCN1CCN(c2ccc(S(=O)(=O)N3CCCCC3)cc2NC(=O)/C=C/c2ccc(F)cc2)CC1 ?
HCV inhibitor: inconclusive; SARS PLP yeast: -26%; Pf growth 48h: 10µM*; AMA1-RON2 inh: -21%; Pf growth 96h: inconclusive

Assay outcomes (PubChem)
